Values without a mark were called inactive.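 The calls were made as follows: active = combined score above 50, rising as EC50 falls below 10 µM and growth at top dose drops; inactive = the rest.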 Peptide text beside a SMILES is read from it. * marks the point of attachment. Cbz = O=C(OCc1ccccc1)*

The subject of the assay is YE4008. The assay can be described thus: yeast strain panel proliferation effects – secondary panel, OD600, 26S proteasome disassembly project, profiling panel (AID 2125). The conditions noted are these: S. cerevisiae strain panel, growth OD600, 6-8 h, at 100 µM, stronger effect = lower value.

For the compound `CC(=O)N1C(=O)C(=C2C=C(C)OC(C)=C2)c2ccccc21`, the percent response (growth) was 56.6%.

Turning to `CC(C)C[C@@H](C=O)NC(=O)[C@H](CC(C)C)NC(=O)[C@H](CC(C)C)NC(=O)OCc1ccccc1` (Cbz-Leu-Leu-Leu-aldehyde), the percent response (growth) is 88.2%.

Source of the values: PubChem BioAssay AID2125 (NMMLSC, 2009).
